Tests used:
Settings in all cases: concentration: 1 μM, replicates: in singlicate; n = 1
[1] = system: T1, JNK3
T1 construct: gene MAPK10

[2] = system: KIT-autoinhibited
[3] = system: KIT
[4] = system: LATS1
[5] = system: LATS2
[6] = system: LCK
[7] = system: LIMK1
[8] = system: LIMK2
[9] = system: T2, LKB1
T2 construct: gene STK11

[10] = system: T3, LOK
T3 construct: gene STK10
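Also: KINOMEscan kinase panel screen.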

Row | SMILES | %Inh [1] | %Inh [2] | %Inh [3] | %Inh [4] | %Inh [5] | %Inh [6] | %Inh [7] | %Inh [8] | %Inh [9] | %Inh [10]
1 | CS(=O)(=O)CCNCc1nc(-c2ccc3ncnc(Nc4ccc5c(cnn5Cc5ccccc5)c4)c3c2)cs1.Cl.Cl [GW569716] | 4% | 0% | 6% | 0% | 0% | 9% | 0% | 0% | 0% | 0%
2 | Cc1ccc(NC(=O)Nc2ccccc2F)cc1-c1ccc(C(=O)Nc2ccncc2)cc1 [GSK1398477] | 0% | 5% | 99.6% | 0% | 2% | 68% | 36% | 15% | 0% | 33%
3 | c1ccc(-c2ccnc3[nH]ccc23)cc1 [SB-693578] | 11% | 0% | 1% | 0% | 53% | 7% | 6% | 0% | 0% | 0%
4 | Cc1ccc(-c2nc(Nc3ccncc3)c3ccccc3n2)s1 [GSK189015] | 14% | 0% | 22% | 0% | 0% | 7% | 31% | 7% | 0% | 1%
5 | COC(=O)C(NC(=O)NC1CCN(c2ccnc(Nc3ccc(F)cc3)n2)C1)c1ccccc1 (centres unmarked) [GSK1379712] | 0% | 5% | 29% | 13% | 5% | 18% | 17% | 10% | 15% | 0%
